Here are results for five compounds from PubChem BioAssay (EPA / NIEHS).

The target of experiment [1] is Paired box protein Pax-6 (Homo sapiens) (UniProt P26367). Description: ATG_Pax6_CIS: Attagene CIS-FACTORIAL HepG2 Assay for human Paired Box 6 (PAX6) (AID 2282956). The note with it: HepG2 CIS-FACTORIAL PAX6 reporter transcription, RNA readout; actives raise or lower the signal. In a few lines: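 DMSO-referenced bidirectional fits of reporter mRNA fluorescence; HepG2 with transient cis-promoter MRTUs, 24 h post-dose, RT-PCR plus capillary electrophoresis detection.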

A short description of experiment [2]: ATG_PXRE_CIS: Attagene CIS-FACTORIAL HepG2 Assay for human Pregnane X Receptor Element (PXRE) (AID 2282957). As to conditions: HepG2 Attagene CIS-FACTORIAL PXRE reporter, mRNA; actives raise or lower the signal. In a few lines:
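Fluorescent capillary electrophoresis of amplified reporter cDNA gave the signal, collected 24 h after dosing HepG2 cells that held transfected cis-element reporter constructs.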

Experiment [3] is described as follows: ATG_PPRE_CIS: Attagene CIS-FACTORIAL HepG2 Assay for human Peroxisome Proliferator-activated Response Element (PPRE) (AID 2282958). The note with it: HepG2 PPRE cis-element reporter, Attagene transcription factor profiling; actives raise or lower the signal. In a few lines: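 After human HepG2 hepatoma cells were transiently transfected with cis-promoter reporter constructs, they were exposed to test chemicals for 24 hours. Reporter RNA was then reverse-transcribed, PCR-amplified, FAM-labeled, HpaI-digested and quantified by capillary electrophoresis.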

Experiment [4] can be described thus: ATG_RORE_CIS: Attagene CIS-FACTORIAL HepG2 Assay for human RAR-related Orphan Receptor Element (RORE) (AID 2282959). The note with it: HepG2 Attagene cis-factorial RORE reporter, mRNA; actives raise or lower the signal. The method in brief:
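Measured here: transcript induction of a cis-regulated reporter in HepG2 cells transiently transfected via FuGene 6. After 24 h, RNA was processed by RT-PCR and fluorescent capillary electrophoresis; DMSO defined baseline activity.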

A short description of experiment [5]: ATG_Sox_CIS: Attagene CIS-FACTORIAL HepG2 Assay for human SRY-box transcription factor (SOX) (AID 2282960). The note with it: HepG2 Attagene cis-factorial SOX reporter, mRNA; actives raise or lower the signal. In a few lines: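 Using transiently transfected HepG2 cells, reporter transcription driven by cis elements was assessed 24 h after dosing. Signal was fluorescence of capillary-separated RT-PCR products, with DMSO defining baseline activity.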

Experiment [6] concerns the target Transcription factor Sp1 (Homo sapiens) (UniProt P08047). In words: ATG_Sp1_CIS: Attagene CIS-FACTORIAL HepG2 Assay for human Specificity Protein 1 (Sp1) (AID 2282961). The note with it: HepG2 Sp1 cis-reporter transcription, actives raise or lower the signal. In a few lines: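 After transient transfection of HepG2 cells with cis-promoter reporter units and 24 h chemical treatment, reporter transcripts were quantified by RT-PCR and capillary electrophoresis fluorescence. Gain- and loss-of-signal fitted against DMSO.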

Experiment [7] addresses Signal transducer and activator of transcription 3 (Homo sapiens) (UniProt P40763). Description: ATG_STAT3_CIS: Attagene CIS-FACTORIAL HepG2 Assay for human Signal Transducer and Activator of Transcription 3 (STAT3) (AID 2282963). The note with it: HepG2, Attagene cis-factorial STAT3 reporter transcription; actives raise or lower the signal. The method in brief: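 Uses human liver HepG2 transiently carrying cis-regulated reporter transcription units. Following 24 h dosing, reporter mRNA induction was detected by RT-PCR and capillary electrophoresis, analysed bidirectionally versus DMSO.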

A short description of experiment [8]: ATG_TA_CIS: Attagene CIS-FACTORIAL HepG2 Assay for human TA Basal Promoter (AID 2282964). As to conditions: HepG2 Attagene CIS-factorial TA basal promoter reporter; actives raise or lower the signal. In a few lines:
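Background-control readout: TA basal promoter reporter mRNA, fitted in both directions relative to DMSO. Measured by RT-PCR and capillary electrophoresis 24 hours after treating HepG2 human liver cells transiently carrying multiplexed cis-regulated reporter constructs.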

Experiment [9] can be described thus: ATG_TCF_b_cat_CIS: Attagene CIS-FACTORIAL HepG2 Assay for human T-Cell-Factor with beta-catenin (TCF/b-cat) (AID 2282965). The note with it: HepG2 TCF/beta-catenin cis-reporter transcription, actives raise or lower the signal. In a few lines: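 In this cis-format system, transfected HepG2 cells report endogenous transcription factor activity. Readout after 24 h exposure is reporter transcript abundance from RT-PCR and capillary electrophoresis, analysed for gain or loss of signal versus DMSO.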

Experiment [10] can be described thus: ATG_TAL_CIS: Attagene CIS-FACTORIAL HepG2 Assay for human TAL Basal Promoter (AID 2282966).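 Also: background control endpoint measuring basal TAL promoter reporter mRNA not a specific factor.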 As to conditions: HepG2 Attagene cis-factorial TAL promoter reporter; actives raise or lower the signal. In a few lines:
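Transiently transfected HepG2 (cis-regulated reporter units), 24 h treatment, mRNA read by fluorescent CE after RT-PCR; bidirectional fit, DMSO baseline.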

Experiment [11] in a line: ATG_TGFb_CIS: Attagene CIS-FACTORIAL HepG2 Assay for human Transforming Growth Factor (TGF) (AID 2282967). As to conditions: HepG2 Attagene CIS TGFb reporter, mRNA transcription; actives raise or lower the signal. The method in brief: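 Endogenous TGFB1-linked transcription factor activity read as reporter mRNA via RT-PCR and capillary electrophoresis, 24 h after dosing transiently transfected HepG2 cells. Gain or loss of signal fitted relative to DMSO.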

In experiment [12] the target is Nuclear receptor subfamily 1 group I member 3 (Homo sapiens) (UniProt Q14994). In words: ATG_CAR_TRANS: Attagene TRANS-FACTORIAL HepG2 Assay for human Constitutive Androstane Receptor (CAR) (AID 2282969; active = hit-call score of the fitted dose curve at least 0.9, where 1 is the maximum;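 also: activators raise reporter mRNA above DMSO so AC50 marks induction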). The note with it: HepG2 Attagene TRANS-FACTORIAL CAR reporter. The method in brief: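 Steps: transient transfection of HepG2 with multiple GAL4-UAS reporter units; 24 h compound incubation; RNA isolation, RT-PCR, 6-FAM primer extension, HpaI digest; capillary electrophoresis. Gain-of-signal relative to DMSO negative control.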

For experiment [13], the target named is X-box-binding protein 1 (Homo sapiens) (UniProt P17861). In words: ATG_Xbp1_CIS: Attagene CIS-FACTORIAL HepG2 Assay for human X-box Binding Protein 1 (XBP1) (AID 2282972). As to conditions: HepG2 XBP1 cis-element reporter, Attagene multiplex; actives raise or lower the signal. The method in brief:
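Changes in reporter transcript abundance, read by RT-PCR and capillary electrophoresis, reflect endogenous transcription factor activity. Transfected HepG2 cells received compound for 24 hours; DMSO defined baseline for bidirectional analysis.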

Experiment [14] is described as follows: ATG_SREBP_CIS: Attagene CIS-FACTORIAL HepG2 Assay for human Sterol Regulatory Element Binding (SREBP) (AID 2282962). As to conditions: HepG2 Attagene cis-factorial SREBP reporter, mRNA; actives raise or lower the signal. In a few lines: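 In this cis-format assay, HepG2 liver cells express reporters controlled by promoter elements responsive to native transcription factors. Exposure lasts 24 h; reporter mRNA fluorescence from capillary electrophoresis gives the signal, fitted bidirectionally against DMSO.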

The nature of experiment [15]: ATG_VDRE_CIS: Attagene CIS-FACTORIAL HepG2 Assay for human Vitamin D Receptor Element (VDRE) (AID 2282968). As to conditions: HepG2 VDRE cis-reporter transcription, actives raise or lower the signal. The method in brief: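 Transfected HepG2 reporter cells, chemical treatment 24 h. RNA isolated, cDNA amplified with reporter-specific primers, products analysed by capillary electrophoresis. Endpoint fitted in both directions versus DMSO.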

Experiment [16] can be described thus: ATG_M_19_TRANS: Attagene TRANS-FACTORIAL HepG2 Assay for M19 Transcription Factor (Internal Marker) (AID 2282974; active = hit-call score of the fitted dose curve at least 0.9, where 1 is the maximum). The note with it: HepG2 Attagene TRANS-FACTORIAL M19 internal marker reporter. The method in brief:
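Gain-of-signal in reporter mRNA, relative to DMSO, was scored from capillary electrophoresis fluorescence. HepG2 cells carried transiently transfected multiple reporter transcription units and were incubated with test chemicals for 24 h.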

Experiment [17] in a line: ATG_GAL4_TRANS: Attagene TRANS-FACTORIAL HepG2 Assay for GAL4 (Internal Marker) (AID 2282976; active = hit-call score of the fitted dose curve at least 0.9, where 1 is the maximum). The note with it: HepG2 Attagene TRANS GAL4 internal marker reporter. The method in brief: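 HepG2 cells transiently transfected with multiplexed GAL4-UAS reporter constructs were dosed for 24 h. Reporter mRNA was measured by RT-PCR, 6-FAM primer extension, HpaI digestion and capillary electrophoresis, and gain of signal was fitted relative to DMSO.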

The target in experiment [18] is Estrogen receptor (Homo sapiens) (UniProt P03372). In words: ATG_ERa_TRANS: Attagene TRANS-FACTORIAL HepG2 Assay for human Estrogen Receptor alpha (ERa) (AID 2282970; active = hit-call score of the fitted dose curve at least 0.9, where 1 is the maximum). The note with it: HepG2 Attagene TRANS ERa GAL4 reporter, mRNA. In a few lines:
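One of 30 multiplexed endpoints from a HepG2 TRANS system, this one reports ERa-Gal4-driven reporter mRNA. Transcripts were quantified 24 hours post-dosing by fluorescent RT-PCR and capillary electrophoresis, with activity scored as induction over DMSO.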

Experiment [19] addresses Steroid hormone receptor ERR1 (Homo sapiens) (UniProt P11474). Description: ATG_ERRa_TRANS: Attagene TRANS-FACTORIAL HepG2 Assay for human Estrogen-Related Receptor alpha (ERRa) (AID 2282971; active = hit-call score of the fitted dose curve at least 0.9, where 1 is the maximum). The note with it: HepG2 Attagene TRANS reporter, ERRa transactivation. The method in brief: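 HepG2 cells transiently transfected with multiplexed GAL4-UAS reporter units reading chimeric ERRa-Gal4 activity; 24 h compound exposure. Reporter mRNA measured by RT-PCR, 6-FAM labelling, HpaI digest and capillary electrophoresis; gain of signal fitted versus DMSO baseline.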

Experiment [20] concerns the target Estrogen-related receptor gamma (Homo sapiens) (UniProt P62508). Description: ATG_ERRg_TRANS: Attagene TRANS-FACTORIAL HepG2 Assay for human Estrogen-Related Receptor gamma (ERRg) (AID 2282977; active = hit-call score of the fitted dose curve at least 0.9, where 1 is the maximum;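 also: hits increase reporter signal over DMSO so potencies reflect activators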). As to conditions: HepG2 Attagene TRANS reporter, ERRg transactivation. The method in brief:
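Readout: fluorescent reporter-mRNA fragments resolved by capillary electrophoresis after RT-PCR and HpaI cut. Cells: transiently transfected HepG2 carrying GAL4-UAS reporters driven by exogenous NR-Gal4 chimeras, dosed 24 h. Activity fitted upward relative to DMSO baseline.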

SMILES strings stand for the structures. Inconclusive results are not listed. Activity calls are given as the source filed them. The calls were made as follows, unless noted: active = hit-call score of the fitted dose curve at least 0.9, where 1 is the maximum; inactive = score below 0.9.

Sequence of Estrogen receptor (Homo sapiens) (P03372 whole entry, looked up, the tested form may be a part): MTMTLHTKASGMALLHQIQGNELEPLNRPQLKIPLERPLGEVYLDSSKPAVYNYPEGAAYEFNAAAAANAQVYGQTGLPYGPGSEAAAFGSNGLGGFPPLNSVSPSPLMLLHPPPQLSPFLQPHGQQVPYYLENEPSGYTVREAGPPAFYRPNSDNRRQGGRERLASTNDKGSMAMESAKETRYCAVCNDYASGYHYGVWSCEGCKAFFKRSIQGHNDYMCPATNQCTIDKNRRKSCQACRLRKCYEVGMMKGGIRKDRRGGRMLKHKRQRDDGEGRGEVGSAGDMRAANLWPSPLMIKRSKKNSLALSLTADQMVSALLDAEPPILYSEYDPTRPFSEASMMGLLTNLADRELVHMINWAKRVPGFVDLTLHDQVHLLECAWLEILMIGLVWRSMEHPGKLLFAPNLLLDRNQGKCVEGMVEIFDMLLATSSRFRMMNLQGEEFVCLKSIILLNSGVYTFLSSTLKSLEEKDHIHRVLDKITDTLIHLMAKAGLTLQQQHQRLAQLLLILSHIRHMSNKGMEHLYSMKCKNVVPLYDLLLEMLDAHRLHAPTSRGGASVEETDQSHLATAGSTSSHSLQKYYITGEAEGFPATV
Sequence of Signal transducer and activator of transcription 3 (Homo sapiens) (P40763 whole entry, looked up): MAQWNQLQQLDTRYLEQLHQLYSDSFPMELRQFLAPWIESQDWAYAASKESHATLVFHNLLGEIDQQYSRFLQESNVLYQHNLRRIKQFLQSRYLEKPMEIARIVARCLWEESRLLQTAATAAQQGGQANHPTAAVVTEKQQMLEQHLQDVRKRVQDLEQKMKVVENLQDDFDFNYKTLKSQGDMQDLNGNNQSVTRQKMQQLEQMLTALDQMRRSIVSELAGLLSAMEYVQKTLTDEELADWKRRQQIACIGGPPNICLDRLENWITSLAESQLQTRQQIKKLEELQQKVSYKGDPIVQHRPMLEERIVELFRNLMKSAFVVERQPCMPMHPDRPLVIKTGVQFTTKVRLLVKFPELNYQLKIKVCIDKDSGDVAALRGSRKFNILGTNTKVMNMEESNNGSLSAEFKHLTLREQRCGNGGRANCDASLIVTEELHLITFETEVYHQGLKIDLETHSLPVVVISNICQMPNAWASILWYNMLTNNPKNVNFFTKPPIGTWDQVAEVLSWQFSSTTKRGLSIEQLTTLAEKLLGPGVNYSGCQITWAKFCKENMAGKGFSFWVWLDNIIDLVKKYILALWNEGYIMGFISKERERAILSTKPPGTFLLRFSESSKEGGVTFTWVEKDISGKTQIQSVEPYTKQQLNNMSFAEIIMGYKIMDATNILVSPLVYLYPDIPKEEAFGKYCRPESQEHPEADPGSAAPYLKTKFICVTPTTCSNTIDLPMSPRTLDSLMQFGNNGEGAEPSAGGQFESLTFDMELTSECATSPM
Sequence of X-box-binding protein 1 (Homo sapiens) (P17861 whole entry, looked up): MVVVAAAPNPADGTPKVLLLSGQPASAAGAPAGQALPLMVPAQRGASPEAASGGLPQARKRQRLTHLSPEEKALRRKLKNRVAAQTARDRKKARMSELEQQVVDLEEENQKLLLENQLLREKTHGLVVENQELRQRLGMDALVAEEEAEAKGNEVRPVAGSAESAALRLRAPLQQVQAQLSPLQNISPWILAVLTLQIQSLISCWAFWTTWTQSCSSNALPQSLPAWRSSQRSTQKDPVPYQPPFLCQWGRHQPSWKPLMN
Sequence of Transcription factor Sp1 (Homo sapiens) (P08047 whole entry, looked up): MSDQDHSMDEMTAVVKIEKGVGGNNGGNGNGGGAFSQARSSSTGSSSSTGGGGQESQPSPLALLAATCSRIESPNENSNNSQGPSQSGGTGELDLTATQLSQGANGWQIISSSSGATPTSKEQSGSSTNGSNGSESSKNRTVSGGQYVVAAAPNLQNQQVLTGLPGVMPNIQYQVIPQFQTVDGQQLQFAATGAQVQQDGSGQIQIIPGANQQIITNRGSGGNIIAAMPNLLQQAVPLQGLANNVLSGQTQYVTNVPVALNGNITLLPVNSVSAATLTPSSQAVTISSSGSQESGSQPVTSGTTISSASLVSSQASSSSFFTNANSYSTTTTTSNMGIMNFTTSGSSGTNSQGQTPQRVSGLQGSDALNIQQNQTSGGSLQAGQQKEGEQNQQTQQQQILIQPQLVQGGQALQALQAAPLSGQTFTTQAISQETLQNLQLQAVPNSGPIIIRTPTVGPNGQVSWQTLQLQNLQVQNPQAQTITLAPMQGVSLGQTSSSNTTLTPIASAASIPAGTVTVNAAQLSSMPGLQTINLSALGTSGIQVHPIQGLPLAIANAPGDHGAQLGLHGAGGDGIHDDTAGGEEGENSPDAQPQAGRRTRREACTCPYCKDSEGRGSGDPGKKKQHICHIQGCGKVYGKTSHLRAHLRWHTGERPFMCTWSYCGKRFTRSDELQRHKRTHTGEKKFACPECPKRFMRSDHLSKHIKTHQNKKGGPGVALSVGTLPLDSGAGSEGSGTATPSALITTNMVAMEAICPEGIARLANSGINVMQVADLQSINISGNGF
Sequence of Paired box protein Pax-6 (Homo sapiens) (P26367 whole entry, looked up): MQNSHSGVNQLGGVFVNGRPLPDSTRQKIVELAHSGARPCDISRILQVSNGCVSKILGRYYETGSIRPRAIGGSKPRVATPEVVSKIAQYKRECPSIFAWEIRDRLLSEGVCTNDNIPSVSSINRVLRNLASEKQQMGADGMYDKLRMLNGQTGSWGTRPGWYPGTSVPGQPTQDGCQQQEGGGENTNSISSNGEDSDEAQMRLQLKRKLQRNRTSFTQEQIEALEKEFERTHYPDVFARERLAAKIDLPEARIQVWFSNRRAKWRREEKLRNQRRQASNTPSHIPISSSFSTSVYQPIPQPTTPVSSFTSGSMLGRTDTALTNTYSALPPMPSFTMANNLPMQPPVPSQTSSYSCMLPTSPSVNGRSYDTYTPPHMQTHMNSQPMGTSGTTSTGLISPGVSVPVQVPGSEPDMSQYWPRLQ
Sequence of Nuclear receptor subfamily 1 group I member 3 (Homo sapiens) (Q14994 whole entry, looked up, the tested form may be a part): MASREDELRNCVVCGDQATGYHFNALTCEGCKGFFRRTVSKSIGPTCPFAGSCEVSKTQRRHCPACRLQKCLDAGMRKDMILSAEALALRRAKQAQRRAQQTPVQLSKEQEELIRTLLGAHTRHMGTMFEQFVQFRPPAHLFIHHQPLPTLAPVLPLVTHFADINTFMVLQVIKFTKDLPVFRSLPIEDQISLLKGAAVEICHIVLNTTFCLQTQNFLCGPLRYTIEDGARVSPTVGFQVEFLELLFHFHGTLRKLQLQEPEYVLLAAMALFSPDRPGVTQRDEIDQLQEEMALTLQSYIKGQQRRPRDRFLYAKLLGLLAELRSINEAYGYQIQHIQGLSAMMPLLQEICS
Sequence of Steroid hormone receptor ERR1 (Homo sapiens) (P11474 whole entry, looked up, the tested form may be a part): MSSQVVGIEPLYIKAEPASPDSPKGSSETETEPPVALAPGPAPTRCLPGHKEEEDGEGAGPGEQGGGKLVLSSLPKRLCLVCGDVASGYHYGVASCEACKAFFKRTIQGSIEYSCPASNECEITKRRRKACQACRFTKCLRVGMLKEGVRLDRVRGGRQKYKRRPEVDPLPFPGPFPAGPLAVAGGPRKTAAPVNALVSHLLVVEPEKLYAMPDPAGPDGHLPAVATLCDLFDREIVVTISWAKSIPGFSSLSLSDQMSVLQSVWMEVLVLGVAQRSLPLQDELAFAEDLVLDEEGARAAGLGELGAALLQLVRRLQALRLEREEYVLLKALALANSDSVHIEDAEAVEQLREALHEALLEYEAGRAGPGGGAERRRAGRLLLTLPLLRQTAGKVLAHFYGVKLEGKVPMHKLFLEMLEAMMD
Sequence of Estrogen-related receptor gamma (Homo sapiens) (P62508 whole entry, looked up, the tested form may be a part): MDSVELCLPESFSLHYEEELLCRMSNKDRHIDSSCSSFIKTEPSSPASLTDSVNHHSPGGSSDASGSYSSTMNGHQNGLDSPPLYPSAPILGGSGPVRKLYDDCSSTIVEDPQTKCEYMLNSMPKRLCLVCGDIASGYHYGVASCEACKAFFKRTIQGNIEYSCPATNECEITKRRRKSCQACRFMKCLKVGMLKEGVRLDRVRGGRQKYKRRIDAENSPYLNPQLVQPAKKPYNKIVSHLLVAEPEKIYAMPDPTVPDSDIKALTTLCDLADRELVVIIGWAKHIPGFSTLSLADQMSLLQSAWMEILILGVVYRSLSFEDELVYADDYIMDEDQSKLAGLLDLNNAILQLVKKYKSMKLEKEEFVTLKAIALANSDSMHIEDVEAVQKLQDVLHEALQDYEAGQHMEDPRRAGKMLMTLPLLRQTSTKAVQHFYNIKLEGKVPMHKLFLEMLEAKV

For `CCCCC/C=C\C/C=C\CCCCCCCC(=O)OC`, the AC50 is 73.3 µM (active) in [1], 5.54 µM (active) in experiment [2] and 100 µM (active) in [8]. Also, the call in experiment [3], in [4], in experiment [5], in experiment [6], in experiment [7] and in experiment [9] was inactive. The compound was classed as inactive in experiment [10], in experiment [11], in experiment [12] and in experiment [13].

As for `CCCCCCCC(C)=O`, the result in [1], in experiment [2], in experiment [3], in experiment [4], in experiment [5] and in experiment [6] was inactive. In addition, the result in experiment [14], in [8], in experiment [9], in experiment [10], in experiment [15] and in experiment [13] was inactive. Besides, the call in experiment [16] and in experiment [17] was inactive.

Regarding `O=C1CC2CC1C1CCCC21` (stereo not given), the call in experiment [1], in [3], in [4], in experiment [5], in experiment [6] and in experiment [7] was inactive. In addition, the compound was classed as inactive in experiment [8], in [9], in [11], in experiment [18], in experiment [19] and in [13]. For the same compound, the compound was called inactive in [16] and in experiment [17]. The AC50 in [2] was 40.8 µM (active).

On to `CC(C)c1ccc2c(C(C)C)cc(C(C)C)c(S(=O)(=O)O)c2c1`, for which the result in experiment [1], in [3], in [4], in experiment [5], in experiment [6] and in experiment [9] was inactive. The result in [10], in experiment [11], in experiment [13] and in [17] was inactive. Further, the AC50 was 1.56 µM (active) in [2], 22.4 µM (active) in experiment [14], 8.94 µM (active) in [15] and 45.4 µM (active) in experiment [18].

Turning to `CCN(CCO)c1cccc(C)c1`, the result in experiment [1], in experiment [3], in experiment [4], in [5], in [6] and in [7] was inactive. Moreover, the outcome in [8], in experiment [9], in experiment [10], in experiment [11], in experiment [15] and in experiment [12] was inactive. The call in experiment [18], in experiment [19], in [13], in experiment [16], in [17] and in experiment [20] was inactive. The AC50 in [2] was 27.8 µM (active).
